Experiments:
Assay in all cases: yeast three-hybrid, YBZ-1, SC-Leu-His + 0.5 mM 3-AT, 4 days
Conditions in all cases: tags: N-Gal4 AD-HA kept; label: inside an RPR1-promoter hybrid RNA with tandem MS2 sites; ssRNA
[1] = target: PUM1 PUF domain R8-RFE (Homo sapiens, UniProt Q14671 828-1176, N1122R;Y1123F;Q1126E)
Summary of the method: (§1)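 The interaction score is the log change in how often each variant appears, from input to selection. Frequencies came from PCR-amplified, Illumina-sequenced repeat regions of Pumilio-1 PUF domain libraries grown in strain YBZ-1 (LexA–MS2 coat fusion, HIS3 reporter) alongside matching RNA elements. Input plates were SC-Leu and selection plates were SC-Leu-His + 0.5 mM 3-AT, each for four days, and the log2 calculation used a pseudocount of 1 where a variant was absent.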

[2] = target: PUM1 PUF domain R8-NWE (Homo sapiens, UniProt Q14671 828-1176, Y1123W;Q1126E)
PUM1 PUF domain R8-NWE, sequence (Q14671 828-1176 Y1123W/Q1126E): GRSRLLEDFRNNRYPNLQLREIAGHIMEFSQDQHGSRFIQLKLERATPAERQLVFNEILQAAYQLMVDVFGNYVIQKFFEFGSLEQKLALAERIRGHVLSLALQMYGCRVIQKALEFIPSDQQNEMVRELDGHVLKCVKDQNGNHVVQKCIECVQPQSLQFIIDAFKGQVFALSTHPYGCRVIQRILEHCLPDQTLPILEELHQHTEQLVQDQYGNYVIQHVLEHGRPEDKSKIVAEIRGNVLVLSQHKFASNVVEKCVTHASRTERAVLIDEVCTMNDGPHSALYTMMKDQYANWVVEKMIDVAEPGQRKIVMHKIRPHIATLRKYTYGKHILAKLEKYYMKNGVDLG
Summary of the method: as §1

[3] = target: PUM1 PUF domain R4-VRT (Homo sapiens, UniProt Q14671 828-1176, N971V;H972R;Q975T)
PUM1 PUF domain R4-VRT, sequence (Q14671 828-1176 N971V/H972R/Q975T): as the sequence (Q14671 828-1176 Y1123W/Q1126E) above, with N144V, H145R, Q148T, W296Y, E299Q counted along it
Summary of the method: as §1

[4] = target: PUM1 PUF domain R3-VRV (Homo sapiens, UniProt Q14671 828-1176, C935V;Q939V)
PUM1 PUF domain R3-VRV, sequence (Q14671 828-1176 C935V/Q939V): as the sequence (Q14671 828-1176 Y1123W/Q1126E) above, with C108V, Q112V, W296Y, E299Q counted along it
Summary of the method: as §1

[5] = target: PUM1 PUF domain R3-SPW (Homo sapiens, UniProt Q14671 828-1176, C935S;R936P;Q939W)
PUM1 PUF domain R3-SPW, sequence (Q14671 828-1176 C935S/R936P/Q939W): as the sequence (Q14671 828-1176 Y1123W/Q1126E) above, with C108S, R109P, Q112W, W296Y, E299Q counted along it
Summary of the method: as §1

[6] = target: PUM1 PUF domain R8-YYR (Homo sapiens, UniProt Q14671 828-1176, N1122Y;Q1126R)
PUM1 PUF domain R8-YYR, sequence (Q14671 828-1176 N1122Y/Q1126R): as the sequence (Q14671 828-1176 Y1123W/Q1126E) above, with N295Y, W296Y, E299R counted along it
Summary of the method: as §1

[7] = target: PUM1 PUF domain R3-SPD (Homo sapiens, UniProt Q14671 828-1176, C935S;R936P;Q939D)
PUM1 PUF domain R3-SPD, sequence (Q14671 828-1176 C935S/R936P/Q939D): as the sequence (Q14671 828-1176 Y1123W/Q1126E) above, with C108S, R109P, Q112D, W296Y, E299Q counted along it
Summary of the method: as §1

[8] = target: PUM1 PUF domain R8-PWY (Homo sapiens, UniProt Q14671 828-1176, N1122P;Y1123W;Q1126Y)
PUM1 PUF domain R8-PWY, sequence (Q14671 828-1176 N1122P/Y1123W/Q1126Y): as the sequence (Q14671 828-1176 Y1123W/Q1126E) above, with N295P, E299Y counted along it
Summary of the method: as §1

[9] = target: PUM1 PUF domain R8-SYN (Homo sapiens, UniProt Q14671 828-1176, N1122S;Q1126N)
PUM1 PUF domain R8-SYN, sequence (Q14671 828-1176 N1122S/Q1126N): as the sequence (Q14671 828-1176 Y1123W/Q1126E) above, with N295S, W296Y, E299N counted along it
Summary of the method: as §1

[10] = target: PUM1 PUF domain R1-KTE (Homo sapiens, UniProt Q14671 828-1176, S863K;R864T;Q867E)
PUM1 PUF domain R1-KTE, sequence (Q14671 828-1176 S863K/R864T/Q867E): as the sequence (Q14671 828-1176 Y1123W/Q1126E) above, with S36K, R37T, Q40E, W296Y, E299Q counted along it
Summary of the method: as §1

[11] = target: PUM1 PUF domain R5-RGT (Homo sapiens, UniProt Q14671 828-1176, C1007R;R1008G;Q1011T)
PUM1 PUF domain R5-RGT, sequence (Q14671 828-1176 C1007R/R1008G/Q1011T): as the sequence (Q14671 828-1176 Y1123W/Q1126E) above, with C180R, R181G, Q184T, W296Y, E299Q counted along it
Summary of the method: as §1

[12] = target: PUM1 PUF domain R3-YCD (Homo sapiens, UniProt Q14671 828-1176, C935Y;R936C;Q939D)
PUM1 PUF domain R3-YCD, sequence (Q14671 828-1176 C935Y/R936C/Q939D): as the sequence (Q14671 828-1176 Y1123W/Q1126E) above, with C108Y, R109C, Q112D, W296Y, E299Q counted along it
Summary of the method: as §1

[13] = target: PUM1 PUF domain R3-LSN (Homo sapiens, UniProt Q14671 828-1176, C935L;R936S;Q939N)
PUM1 PUF domain R3-LSN, sequence (Q14671 828-1176 C935L/R936S/Q939N): as the sequence (Q14671 828-1176 Y1123W/Q1126E) above, with C108L, R109S, Q112N, W296Y, E299Q counted along it
Summary of the method: as §1

[14] = target: PUM1 PUF domain R3-TCD (Homo sapiens, UniProt Q14671 828-1176, C935T;R936C;Q939D)
PUM1 PUF domain R3-TCD, sequence (Q14671 828-1176 C935T/R936C/Q939D): as the sequence (Q14671 828-1176 Y1123W/Q1126E) above, with C108T, R109C, Q112D, W296Y, E299Q counted along it
Summary of the method: as §1

[15] = target: PUM1 PUF domain R7-RSL (Homo sapiens, UniProt Q14671 828-1176, S1079R;N1080S;E1083L)
PUM1 PUF domain R7-RSL, sequence (Q14671 828-1176 S1079R/N1080S/E1083L): as the sequence (Q14671 828-1176 Y1123W/Q1126E) above, with S252R, N253S, E256L, W296Y, E299Q counted along it
Summary of the method: as §1

[16] = target: PUM1 PUF domain R7-RGL (Homo sapiens, UniProt Q14671 828-1176, S1079R;N1080G;E1083L)
PUM1 PUF domain R7-RGL, sequence (Q14671 828-1176 S1079R/N1080G/E1083L): as the sequence (Q14671 828-1176 Y1123W/Q1126E) above, with S252R, N253G, E256L, W296Y, E299Q counted along it
Summary of the method: as §1

[17] = target: PUM1 PUF domain R2-VYL (Homo sapiens, UniProt Q14671 828-1176, N899V;Q903L)
PUM1 PUF domain R2-VYL, sequence (Q14671 828-1176 N899V/Q903L): as the sequence (Q14671 828-1176 Y1123W/Q1126E) above, with N72V, Q76L, W296Y, E299Q counted along it
Summary of the method: as §1

PUM1 PUF domain R8-RFE, sequence (Q14671 828-1176 N1122R/Y1123F/Q1126E): as the sequence (Q14671 828-1176 Y1123W/Q1126E) above, with N295R, W296F counted along it

Sequence: GGCUAGAACUAGUGGAUCCCCCGGCGCCCGGCGGCUCGAGCCCGGGUAAGUGUAAAUAGUCUGCAUGCCGCCGGGCGCCAUGCCUGCAGGUCGACUCUAGAAAACAUG
- binding signal [1]: 2.4 log2 enrichment (interaction score)
- binding signal [2]: 2.9 log2 enrichment (interaction score)
- binding signal [3]: 4.25 log2 enrichment (interaction score)
- binding signal [4]: 3.29 log2 enrichment (interaction score)
- binding signal [5]: 3.13 log2 enrichment (interaction score)
- binding signal [6]: 5.34 log2 enrichment (interaction score)
- binding signal [7]: 3.36 log2 enrichment (interaction score)

Sequence: GGCUAGAACUAGUGGAUCCCCCGGCGCCCGGCGGCUCGAGCCCGGGUAAGCGUAAAUAGUCUGCAUGCCGCCGGGCGCCAUGCCUGCAGGUCGACUCUAGAAAACAUG
- binding signal [1]: 3.87 log2 enrichment (interaction score)
- binding signal [2]: 1.64 log2 enrichment (interaction score)
- binding signal [8]: 2.57 log2 enrichment (interaction score)
- binding signal [6]: 5.94 log2 enrichment (interaction score)
- binding signal [9]: 2.66 log2 enrichment (interaction score)

Sequence: GGCUAGAACUAGUGGAUCCCCCGGCGCCCGGCGGCUCGAGCCCGGGUAAGUGUAAAUCGUCUGCAUGCCGCCGGGCGCCAUGCCUGCAGGUCGACUCUAGAAAACAUG
- binding signal [10]: 4.3 log2 enrichment (interaction score)

Sequence: GGCUAGAACUAGUGGAUCCCCCGGCGCCCGGCGGCUCGAGCCCGGGUAAGUGUCAAUAGUCUGCAUGCCGCCGGGCGCCAUGCCUGCAGGUCGACUCUAGAAAACAUG
- binding signal [11]: 5.24 log2 enrichment (interaction score)

Sequence: GGCUAGAACUAGUGGAUCCCCCGGCGCCCGGCGGCUCGAGCCCGGGUAAGUGUAAGUAGUCUGCAUGCCGCCGGGCGCCAUGCCUGCAGGUCGACUCUAGAAAACAUG
- binding signal [12]: 3.96 log2 enrichment (interaction score)
- binding signal [13]: 4.28 log2 enrichment (interaction score)
- binding signal [14]: 4.9 log2 enrichment (interaction score)

Sequence: GGCUAGAACUAGUGGAUCCCCCGGCGCCCGGCGGCUCGAGCCCGGGUAAGUCUAAAUAGUCUGCAUGCCGCCGGGCGCCAUGCCUGCAGGUCGACUCUAGAAAACAUG
- binding signal [15]: 2.11 log2 enrichment (interaction score)
- binding signal [16]: 1.29 log2 enrichment (interaction score)

Sequence: GGCUAGAACUAGUGGAUCCCCCGGCGCCCGGCGGCUCGAGCCCGGGUAAGUUUAAAUAGUCUGCAUGCCGCCGGGCGCCAUGCCUGCAGGUCGACUCUAGAAAACAUG
- binding signal [15]: 3.53 log2 enrichment (interaction score)
- binding signal [16]: 3.07 log2 enrichment (interaction score)

Sequence: GGCUAGAACUAGUGGAUCCCCCGGCGCCCGGCGGCUCGAGCCCGGGUAAGUGUAAUUAGUCUGCAUGCCGCCGGGCGCCAUGCCUGCAGGUCGACUCUAGAAAACAUG
- binding signal [13]: 2.89 log2 enrichment (interaction score)

Sequence: GGCUAGAACUAGUGGAUCCCCCGGCGCCCGGCGGCUCGAGCCCGGGUAAGUGUAAAAAGUCUGCAUGCCGCCGGGCGCCAUGCCUGCAGGUCGACUCUAGAAAACAUG
- binding signal [17]: 2.41 log2 enrichment (interaction score)
